Results on 20 compounds are retold here after ChEMBL document CHEMBL2218924, “A broad activity screen in support of a chemogenomic map for kinase signalling research and drug discovery” (Biochem J, 2013).

Molecules are shown by their SMILES.

Chain of Death-associated protein kinase 1 (Homo sapiens) (P53355 whole entry, looked up): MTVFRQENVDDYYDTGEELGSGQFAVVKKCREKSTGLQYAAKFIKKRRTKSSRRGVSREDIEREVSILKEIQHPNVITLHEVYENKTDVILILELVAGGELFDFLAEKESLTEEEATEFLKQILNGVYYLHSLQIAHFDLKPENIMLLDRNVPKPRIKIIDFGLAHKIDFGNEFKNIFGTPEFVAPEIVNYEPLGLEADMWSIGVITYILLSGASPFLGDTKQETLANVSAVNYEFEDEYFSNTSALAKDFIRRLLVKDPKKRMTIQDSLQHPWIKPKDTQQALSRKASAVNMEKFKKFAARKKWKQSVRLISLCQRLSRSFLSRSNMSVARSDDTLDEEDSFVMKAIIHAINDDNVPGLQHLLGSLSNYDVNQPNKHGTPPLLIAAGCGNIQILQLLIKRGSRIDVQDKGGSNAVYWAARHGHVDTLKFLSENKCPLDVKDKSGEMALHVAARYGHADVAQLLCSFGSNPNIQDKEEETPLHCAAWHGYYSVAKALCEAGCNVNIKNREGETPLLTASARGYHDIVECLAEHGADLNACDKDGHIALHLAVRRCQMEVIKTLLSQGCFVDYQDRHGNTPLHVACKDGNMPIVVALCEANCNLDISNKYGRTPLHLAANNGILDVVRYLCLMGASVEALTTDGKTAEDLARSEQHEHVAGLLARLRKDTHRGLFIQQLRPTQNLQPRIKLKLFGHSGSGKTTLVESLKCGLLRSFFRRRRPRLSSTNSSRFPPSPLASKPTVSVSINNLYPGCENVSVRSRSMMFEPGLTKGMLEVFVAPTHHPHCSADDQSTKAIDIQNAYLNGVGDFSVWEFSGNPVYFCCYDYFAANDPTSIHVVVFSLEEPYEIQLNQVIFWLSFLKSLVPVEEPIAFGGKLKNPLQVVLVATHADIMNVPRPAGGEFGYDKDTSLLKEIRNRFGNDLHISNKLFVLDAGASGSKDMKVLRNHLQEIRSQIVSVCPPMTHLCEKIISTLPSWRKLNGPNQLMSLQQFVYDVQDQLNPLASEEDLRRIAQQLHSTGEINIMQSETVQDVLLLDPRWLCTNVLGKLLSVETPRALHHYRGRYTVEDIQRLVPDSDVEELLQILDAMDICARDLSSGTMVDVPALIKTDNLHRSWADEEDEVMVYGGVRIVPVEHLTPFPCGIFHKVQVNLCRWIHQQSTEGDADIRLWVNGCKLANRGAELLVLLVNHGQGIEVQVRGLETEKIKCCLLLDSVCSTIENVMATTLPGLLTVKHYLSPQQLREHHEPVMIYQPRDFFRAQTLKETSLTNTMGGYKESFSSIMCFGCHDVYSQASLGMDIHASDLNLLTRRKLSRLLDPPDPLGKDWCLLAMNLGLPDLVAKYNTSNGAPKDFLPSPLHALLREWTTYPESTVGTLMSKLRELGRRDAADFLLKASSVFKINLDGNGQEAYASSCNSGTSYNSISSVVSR

This experiment addresses Death-associated protein kinase 1 (Homo sapiens) (UniProt P53355). To be noted: at 1 µM.
Take `Cn1cnc2cc3c(Nc4cccc(Br)c4)ncnc3cc21`: the residual activity (commonly the signal under treatment as a percentage of the control signal) was determined as 94%.
In the case of `Cc1cccc(-c2[nH]c(C(C)(C)C)nc2-c2ccc3c(c2)OCO3)n1`, the residual activity was determined as 79%.
`CN(C)CCCn1cc(C2=C(c3c[nH]c4ccccc34)C(=O)NC2=O)c2ccccc21`: the residual activity was 106%.
For `O=c1cc(N2CCNCC2)oc2c(-c3ccccc3)cccc12`, the residual activity was found to be 96%.
For the compound `O=C1Nc2cc(Br)ccc2/C1=C1/Nc2ccccc2/C1=N\O`, the residual activity came to 80%.
For `Oc1c2ccccc2c2c3c(cccc13)N=N2` the value was 91%.
For `O=C1NC(=O)/C(=C\c2ccc3nccnc3c2)S1` the value was 87%; for `Nc1nc(Nc2ccc(S(N)(=O)=O)cc2)nn1C(=O)c1c(F)cccc1F`, 97%.
In the case of `Cc1ccc(S(=O)(=O)/C=C/C#N)cc1`, the residual activity was 88%.
For `Cc1cc2ncc(-c3ccccc3)nc2cc1C`, the residual activity was 92%.
Then `Cn1cc(/C=C2\C(=O)Nc3ccc(S(N)(=O)=O)cc32)c2ccccc21`, with 94%; and `N#Cc1c(NC(=O)c2cccc3ccccc23)sc2c1CCCC2`, with 93%.
With `N#C/C(=C(\N)Sc1ccc(N)cc1)c1ccccc1C(F)(F)F`, the residual activity was found to be 84%.
Consider `Nc1ncnc2c1cnn2-c1ccccc1`, for which the residual activity is 84%.
With `COc1cc2ncnc(Nc3ccc(Oc4ccccc4)cc3)c2cc1OC`, the residual activity stood at 100%.
Then `Cc1cncc2cccc(S(=O)(=O)N3CCCN(C(=O)CN)C[C@H]3C)c12`, with 88%.
On to `c1ccc2c(-c3ccncc3)c[nH]c2c1`, for which the residual activity came out at 85%.
Then `Cc1cc(Nc2nc(-c3ccccc3)nc3ccccc23)n[nH]1`, with 59%.
Then `COc1cc2ncnc(N3CCN(C(=O)Nc4ccc(Oc5ccccc5)cc4)CC3)c2cc1OC`, with 90%.
On to `CC(C)n1cnc2/c(=N/c3cccc(Cl)c3)nc(NCCO)[nH]c21`, for which the residual activity amounted to 89%.
